Experimental data taken from paper PMC5540273 (PLoS ONE, 2017).

Experiments:
Settings in all cases: concentration: 1 μM,replicates: in singlicate; n = 1
ADCK4 = tested on: ADCK4
AKT1 = tested on: AKT1
AKT2 = tested on: AKT2
AKT3 = tested on: AKT3
ALK = tested on: ALK
AMPK-alpha1 = tested on: T1, AMPK-alpha1
T1 construct: gene PRKAA1

AMPK-alpha2 = tested on: T2, AMPK-alpha2
T2 construct: gene PRKAA2

ANKK1 = tested on: ANKK1
ARK5 = tested on: T3, ARK5
T3 construct: gene NUAK1

ASK1 = tested on: T4, ASK1
T4 construct: gene MAP3K5

ASK2 = tested on: T5, ASK2
T5 construct: gene MAP3K6

AURKA = tested on: AURKA
AURKB = tested on: AURKB
AURKC = tested on: AURKC
AXL = tested on: AXL
BIKE = tested on: T6, BIKE
T6 construct: gene BMP2K

BLK = tested on: BLK
BMPR1A = tested on: BMPR1A
BMPR1B = tested on: BMPR1B
BMPR2 = tested on: BMPR2
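Also: KINOMEscan kinase panel screen.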

Row | Compound | %Inh (ADCK4) | %Inh (AKT1) | %Inh (AKT2) | %Inh (AKT3) | %Inh (ALK) | %Inh (AMPK-alpha1) | %Inh (AMPK-alpha2) | %Inh (ANKK1) | %Inh (ARK5) | %Inh (ASK1) | %Inh (ASK2) | %Inh (AURKA) | %Inh (AURKB) | %Inh (AURKC) | %Inh (AXL) | %Inh (BIKE) | %Inh (BLK) | %Inh (BMPR1A) | %Inh (BMPR1B) | %Inh (BMPR2)
1 | CSc1nccc(-c2c(-c3ccc(F)cc3)ncn2CCCN2CCOCC2)n1.Cl [SB-217146] | 25% | 14% | 0% | 0% | 0% | 0% | 0% | 1% | 0% | 0% | 0% | 7% | 35% | 0% | 0% | 0% | 0% | 0% | 4% | 39%
2 | CCCC(=O)Nc1n[nH]c2ncccc12 [SB-601436] | 0% | 0% | 0% | 2% | 0% | 0% | 0% | 13% | 0% | 0% | 0% | 0% | 18% | 0% | 18% | 9% | 19% | 0% | 0% | 17%
3 | Cc1ccc(C(=O)Nc2ccc(Oc3ccc4nc(NC(=O)C5CC5)cn4c3)c(F)c2)c(=O)n1-c1ccccc1 | 27% | 0% | 0% | 7% | 8% | 5% | 0% | 0% | 0% | 0% | 0% | 0% | 82% | 48% | 84% | 4% | 99.3% | 0% | 0% | 0%
4 | CCOC(=O)N1CCC(n2cnc(-c3ccc(F)cc3)c2-c2ccnc(N)n2)CC1 [SB-219952] | 20% | 7% | 0% | 24% | 0% | 99.8% | 4% | 0% | 0% | 0% | 0% | 19% | 37% | 19% | 19% | 4% | 1% | 10% | 0% | 22%
5 | COc1cc(Nc2nccc(N3CCC(NC(=O)c4cccc(C#N)c4)C3)n2)cc(OC)c1OC (stereo not shown) [GSK1379751] | 50% | 0% | 0% | 0% | 14% | 0% | 0% | 24% | 26% | 0% | 0% | 68% | 36% | 56% | 22% | 90% | 0% | 0% | 2% | 11%
